Data published in PubChem BioAssay AID1159580 (chemical genetic matrix, 2015).
Values joined by “and” are separate entries in the source; they are usually repeats but may differ in a detail not shown here. Equal values may be shown once. Among all 5,500 compounds or so, about 2,000 (36%) were called active. Another 18% or so got no clear call; they are omitted. Cut-off read from the data, not from the text of the source: active = normalized growth mostly below about 0.91 (no sharp cut-off); inconclusive = no clear call, values can overlap the other calls; inactive = mostly above about 0.92. The list shows a part of the results.

Assay: chemical genetic growth profiling, strain panel (AID 1159580);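 note: tested at 20 µM; growth read once vehicle control cultures reached saturation at 30 °C; 1 = growth at the plate median or of vehicle wells; lower values mean less growth of the strain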
Conditions: S. cerevisiae deletion strains, growth OD

Question: For `C/C(=C\CO)CC[C@H](C)CCC[C@H](C)CCCC(C)C`, which normalized growth (locus YAL021C, strain ccr4, stronger effect = lower value) is on record?
Answer: The normalized growth was 1.12 [resistant] (active).

Question: What about the normalized growth (locus YAL026C, strain drs2, stronger effect = lower value) of the same molecule?
Answer: Its normalized growth is 1.12 [resistant] (active).

Question: What about the normalized growth (locus YAL030W, strain snc1, stronger effect = lower value) of the same molecule?
Answer: The normalized growth was 1.13 [resistant] (active).

Question: And the normalized growth (locus YBL061C, strain skt5, stronger effect = lower value)?
Answer: The normalized growth was 0.97 (inactive).

Question: And the normalized growth (locus YBR009C, strain hhf1, stronger effect = lower value)?
Answer: The normalized growth was 1.12 [resistant] (active).

Question: And the normalized growth (locus YBR021W, strain FUR4, stronger effect = lower value)?
Answer: Its normalized growth is 1 (inactive).

Question: And the normalized growth (locus YBR023C, strain chs3, stronger effect = lower value)?
Answer: The normalized growth was 0.974 (inactive).

Question: And the normalized growth (locus YBR171W, strain sec66, stronger effect = lower value)?
Answer: Its normalized growth is 1.11 (inactive).

Question: And the normalized growth (locus YBR229C, strain ROT2, stronger effect = lower value)?
Answer: Its normalized growth is 1.04 (inactive).

Question: And the normalized growth (locus YBR231C, strain swc5, stronger effect = lower value)?
Answer: The normalized growth was 0.976 (inactive).

Question: And the normalized growth (locus YBR279W, strain paf1, stronger effect = lower value)?
Answer: Its normalized growth is 0.993 (inactive).

Question: And the normalized growth (locus YCL011C, strain gbp2, stronger effect = lower value)?
Answer: The normalized growth was 1.14 [resistant] (active).

Question: And the normalized growth (locus YCL016C, strain dcc1, stronger effect = lower value)?
Answer: Its normalized growth is 0.976 (inactive).

Question: And the normalized growth (locus YCL029C, strain bik1, stronger effect = lower value)?
Answer: The normalized growth was 1.08 (inactive).

Question: And the normalized growth (locus YCL061C, strain MRC1, stronger effect = lower value)?
Answer: The normalized growth was 1.11 [resistant] (active).

Question: What about the normalized growth (locus YCL069W, strain vba3, stronger effect = lower value) of the same molecule?
Answer: Its normalized growth is 1.11 [resistant] (active).

Question: What about the normalized growth (locus YCR088W, strain abp1, stronger effect = lower value) of the same molecule?
Answer: The normalized growth was 1.12 [resistant] (active).

Question: What about the normalized growth (locus YDL005C, strain med2, stronger effect = lower value) of the same molecule?
Answer: The normalized growth was 1.14 [resistant] (active).

Question: And the normalized growth (locus YDL035C, strain GPR1, stronger effect = lower value)?
Answer: Its normalized growth is 1.07 (inactive).

Question: What about the normalized growth (locus YDL040C, strain nat1, stronger effect = lower value) of the same molecule?
Answer: Its normalized growth is 0.973 (inactive).

Question: What about the normalized growth (locus YDL074C, strain BRE1, stronger effect = lower value) of the same molecule?
Answer: The normalized growth was 1.1 (inactive).

Question: What about the normalized growth (locus YDL101C, strain DUN1, stronger effect = lower value) of the same molecule?
Answer: The normalized growth was 1.08 (inactive).

Question: What about the normalized growth (locus YDL185W, strain tfp1, stronger effect = lower value) of the same molecule?
Answer: The normalized growth was 1.11 [resistant] (active).

Question: And the normalized growth (locus YDL192W, strain arf1, stronger effect = lower value)?
Answer: The normalized growth was 1.13 [resistant] (active).

Question: And the normalized growth (locus YDR001C, strain nth1, stronger effect = lower value)?
Answer: Its normalized growth is 1.13 [resistant] (active).

Question: What about the normalized growth (locus YDR069C, strain doa4, stronger effect = lower value) of the same molecule?
Answer: Its normalized growth is 1.15 [resistant] (active).

Question: What about the normalized growth (locus YDR101C, strain arx1, stronger effect = lower value) of the same molecule?
Answer: Its normalized growth is 1.11 [resistant] (active).

Question: What about the normalized growth (locus YDR137W, strain rgp1, stronger effect = lower value) of the same molecule?
Answer: Its normalized growth is 0.93 (inactive).

Question: What about the normalized growth (locus YDR150W, strain NUM1, stronger effect = lower value) of the same molecule?
Answer: Its normalized growth is 1.1 [resistant] (active).

Question: And the normalized growth (locus YDR159W, strain sac3, stronger effect = lower value)?
Answer: The normalized growth was 1.05 (inactive).

Question: And the normalized growth (locus YDR162C, strain NBP2, stronger effect = lower value)?
Answer: The normalized growth was 1.11 (inactive).

Question: What about the normalized growth (locus YDR195W, strain ref2) of the same molecule?
Answer: Its normalized growth is 1.09 (inactive).

Question: And the normalized growth (locus YDR297W, strain sur2, stronger effect = lower value)?
Answer: Its normalized growth is 1.13 [resistant] (active).

Question: What about the normalized growth (locus YDR318W, strain mcm21, stronger effect = lower value) of the same molecule?
Answer: Its normalized growth is 1.13 [resistant] (active).

Question: What about the normalized growth (locus YDR334W, strain swr1, stronger effect = lower value) of the same molecule?
Answer: Its normalized growth is 1.14 [resistant] (active).

Question: What about the normalized growth (locus YDR335W, strain msn5, stronger effect = lower value) of the same molecule?
Answer: Its normalized growth is 1.13 [resistant] (active).

Question: And the normalized growth (locus YDR388W, stronger effect = lower value)?
Answer: The normalized growth was 1.12 [resistant] (active).

Question: And the normalized growth (locus YDR392W, strain spt3, stronger effect = lower value)?
Answer: The normalized growth was 1.11 (inactive).

Question: And the normalized growth (locus YDR502C, strain sam2, stronger effect = lower value)?
Answer: Its normalized growth is 1.16 [resistant] (active).

Question: And the normalized growth (locus YEL003W, strain gim4, stronger effect = lower value)?
Answer: Its normalized growth is 1.13 [resistant] (active).

Question: What about the normalized growth (locus YEL037C, strain rad23, stronger effect = lower value) of the same molecule?
Answer: Its normalized growth is 1.13 [resistant] (active).

Question: And the normalized growth (locus YEL061C, strain CIN8 (second series), stronger effect = lower value)?
Answer: Its normalized growth is 1.14 [resistant] (active).

Question: And the normalized growth (locus YEL061C, strain CIN8, stronger effect = lower value)?
Answer: Its normalized growth is 1.09 [resistant] (active).

Question: What about the normalized growth (locus YER015W, strain faa2, stronger effect = lower value) of the same molecule?
Answer: Its normalized growth is 1.12 [resistant] (active).

Question: What about the normalized growth (locus YER016W, strain bim1, stronger effect = lower value) of the same molecule?
Answer: Its normalized growth is 0.97 (inactive).

Question: What about the normalized growth (locus YER110C, stronger effect = lower value) of the same molecule?
Answer: The normalized growth was 1.14 [resistant] (active).

Question: And the normalized growth (locus YER111C, strain swi4, stronger effect = lower value)?
Answer: The normalized growth was 1.06 (inactive).

Question: What about the normalized growth (locus YER155C, strain BEM2 (second series), stronger effect = lower value) of the same molecule?
Answer: The normalized growth was 1.07 (inactive).

Question: And the normalized growth (locus YER155C, strain BEM2, stronger effect = lower value)?
Answer: Its normalized growth is 1.02 (inactive).

Question: And the normalized growth (locus YER167W, strain BCK2, stronger effect = lower value)?
Answer: Its normalized growth is 1.01 (inactive).

Question: What about the normalized growth (locus YFR010W, strain ubp6, stronger effect = lower value) of the same molecule?
Answer: Its normalized growth is 1.18 [resistant] (active).

Question: And the normalized growth (locus YGL078C, strain dbp3, stronger effect = lower value)?
Answer: The normalized growth was 1.13 [resistant] (active).

Question: And the normalized growth (locus YGL086W, strain mad1, stronger effect = lower value)?
Answer: Its normalized growth is 1.09 [resistant] (active).

Question: And the normalized growth (locus YGL167C, strain pmr1, stronger effect = lower value)?
Answer: Its normalized growth is 0.962 (inactive).

Question: What about the normalized growth (locus YGL173C, strain kem1, stronger effect = lower value) of the same molecule?
Answer: Its normalized growth is 1.1 [resistant] (active).

Question: And the normalized growth (locus YGL227W, strain vid30, stronger effect = lower value)?
Answer: Its normalized growth is 1.12 [resistant] (active).

Question: What about the normalized growth (locus YGL240W, strain doc1, stronger effect = lower value) of the same molecule?
Answer: The normalized growth was 1.13 [resistant] (active).

Question: And the normalized growth (locus YGL248W, strain PDE1, stronger effect = lower value)?
Answer: The normalized growth was 1.06 (inactive).

Question: And the normalized growth (locus YGL253W, strain hxk2, stronger effect = lower value)?
Answer: The normalized growth was 1.12 [resistant] (active).

Question: And the normalized growth (locus YGR078C, strain PAC10, stronger effect = lower value)?
Answer: The normalized growth was 1.13 (inactive).

Question: And the normalized growth (locus YGR135W, strain pre9, stronger effect = lower value)?
Answer: Its normalized growth is 1.15 [resistant] (active).

Question: And the normalized growth (locus YGR229C, strain SMI1, stronger effect = lower value)?
Answer: Its normalized growth is 1.14 (inactive).

Question: And the normalized growth (locus YGR252W, strain gcn5, stronger effect = lower value)?
Answer: Its normalized growth is 1.1 (inactive).

Question: What about the normalized growth (locus YHR013C, strain ard1, stronger effect = lower value) of the same molecule?
Answer: Its normalized growth is 0.945 (inactive).

Question: What about the normalized growth (locus YHR027C, strain rpn1, stronger effect = lower value) of the same molecule?
Answer: Its normalized growth is 1.14 [resistant] (active).

Question: And the normalized growth (locus YHR030C, strain SLT2, stronger effect = lower value)?
Answer: Its normalized growth is 1.09 [resistant] (active) and 0.974 (inactive).

Question: What about the normalized growth (locus YHR079C, strain IRE1 (second series), stronger effect = lower value) of the same molecule?
Answer: The normalized growth was 1.13 [resistant] (active).

Question: What about the normalized growth (locus YHR079C, strain IRE1, stronger effect = lower value) of the same molecule?
Answer: Its normalized growth is 0.966 (inactive).

Question: And the normalized growth (locus YHR094C, strain hxt1, stronger effect = lower value)?
Answer: The normalized growth was 1.14 [resistant] (active).

Question: And the normalized growth (locus YHR129C, strain ARP1, stronger effect = lower value)?
Answer: Its normalized growth is 1.08 (inactive).

Question: And the normalized growth (locus YHR142W, strain chs7, stronger effect = lower value)?
Answer: The normalized growth was 1.09 (inactive).

Question: And the normalized growth (locus YHR200W, strain rpn10, stronger effect = lower value)?
Answer: The normalized growth was 1.13 [resistant] (active).

Question: What about the normalized growth (locus YIL066C, strain RNR3, stronger effect = lower value) of the same molecule?
Answer: Its normalized growth is 1.09 (inactive).

Question: And the normalized growth (locus YIL073C, strain SPO22, stronger effect = lower value)?
Answer: The normalized growth was 1.25 (inactive).

Question: What about the normalized growth (locus YIL125W, strain kgd1, stronger effect = lower value) of the same molecule?
Answer: The normalized growth was 1.12 [resistant] (active).

Question: What about the normalized growth (locus YIR030C, strain dcg1, stronger effect = lower value) of the same molecule?
Answer: Its normalized growth is 1.13 [resistant] (active).

Question: And the normalized growth (locus YJL092W, strain hpr5, stronger effect = lower value)?
Answer: Its normalized growth is 1.13 [resistant] (active).

Question: And the normalized growth (locus YJL095W, strain BCK1 (second series), stronger effect = lower value)?
Answer: Its normalized growth is 1.02 (inactive).

Question: What about the normalized growth (locus YJL095W, strain BCK1, stronger effect = lower value) of the same molecule?
Answer: The normalized growth was 1.1 (inactive) and 0.966 (inactive).

Question: And the normalized growth (locus YJL115W, strain asf1, stronger effect = lower value)?
Answer: The normalized growth was 1.14 [resistant] (active).

Question: And the normalized growth (locus YJL129C, strain trk1, stronger effect = lower value)?
Answer: Its normalized growth is 1.09 (inactive).

Question: What about the normalized growth (locus YJL134W, strain LCB3, stronger effect = lower value) of the same molecule?
Answer: The normalized growth was 1.09 [resistant] (active).

Question: What about the normalized growth (locus YJL154C, strain vps35, stronger effect = lower value) of the same molecule?
Answer: The normalized growth was 1.13 [resistant] (active).

Question: And the normalized growth (locus YJL164C, strain tpk1, stronger effect = lower value)?
Answer: Its normalized growth is 1.13 [resistant] (active).

Question: What about the normalized growth (locus YJL166W, strain qcr8, stronger effect = lower value) of the same molecule?
Answer: Its normalized growth is 1.13 [resistant] (active).

Question: And the normalized growth (locus YJL168C, strain set2, stronger effect = lower value)?
Answer: Its normalized growth is 1.13 [resistant] (active).

Question: And the normalized growth (locus YJL187C, strain SWE1 (second series), stronger effect = lower value)?
Answer: Its normalized growth is 1.1 (inactive).

Question: What about the normalized growth (locus YJL187C, strain SWE1, stronger effect = lower value) of the same molecule?
Answer: Its normalized growth is 1.07 (inactive).

Question: And the normalized growth (locus YJR043C, strain POL32, stronger effect = lower value)?
Answer: Its normalized growth is 1.12 (inactive).
